High-throughput results (PubChem)
CYP2C19 activ: human CYP2C19 activators, primary screen, biochemical, luminescence; Cytochrome P450 2C19 (Homo sapiens), P33261; recombinant CYP2C19, luciferin-H EGE luminescence; active compounds read high; 0 = fully inhibited enzyme, 1 = untreated enzyme; activation factor at 5 µM; 96,000 tested, under 10 active; AID 1025, 2008;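 active means activation factor of at least 2 at 5 µM in the primary screen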;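 further: 0 = wells with 2.5 mM tranylcypromine and 1 = vehicle-only wells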
Target sequence (P33261 whole entry, looked up): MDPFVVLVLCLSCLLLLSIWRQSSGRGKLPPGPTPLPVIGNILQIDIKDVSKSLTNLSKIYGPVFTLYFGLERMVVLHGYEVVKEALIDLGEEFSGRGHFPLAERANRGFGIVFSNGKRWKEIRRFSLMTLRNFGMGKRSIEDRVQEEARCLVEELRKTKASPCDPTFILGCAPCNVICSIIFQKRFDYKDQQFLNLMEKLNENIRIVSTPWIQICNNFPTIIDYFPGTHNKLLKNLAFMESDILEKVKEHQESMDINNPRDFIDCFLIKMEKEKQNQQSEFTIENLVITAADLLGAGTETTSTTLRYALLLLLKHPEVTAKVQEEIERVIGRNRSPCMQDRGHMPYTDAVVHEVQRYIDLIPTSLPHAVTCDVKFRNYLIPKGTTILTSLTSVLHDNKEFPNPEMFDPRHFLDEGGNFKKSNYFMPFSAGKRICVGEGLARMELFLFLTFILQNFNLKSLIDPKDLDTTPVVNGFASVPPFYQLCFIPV
CYP2C19 inhib: blockers of cytochrome P450 2C19 activity – biochemical, luminescence, ADME assay, primary screen. P33261. CYP2C19 Supersomes, luciferin-H EGE luminescence, 30 min. inhibition, % at 5 µM. hit rate 21% among 96,000. AID 778, 2007;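 active means CYP2C19 inhibition above a set limit at 5 µM in the primary screen, cut at about 50% in these data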;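 further: plate controls were negative control wells for no effect and 2.5 mM tranylcypromine positive control for full effect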
CYP2C9 activ: human CYP2C9 activators, primary screen, biochemical, luminescence; recombinant CYP2C9, luciferin-H conversion; active compounds read high; factor 1 = untreated enzyme, 0 = blocked; hit rate 1.4% among 96,000; activation factor at 5 µM; Cytochrome P450 2C9 (Homo sapiens), P11712;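 active means activation factor of 2 or more for CYP2C9 at a 5 µM dose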;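 further: 0 = sulfaphenazole-blocked wells and 1 = vehicle-only wells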
CYP2C9 inhib: blockers of cytochrome P450 2C9 activity – biochemical, luminescence, ADME assay, primary screen; CYP2C9 Supersomes, luciferin-H conversion; hit rate 20% among 96,000; P11712; inhibition, % at 5 µM;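 active means blocking of liver enzyme CYP2C9 beyond about 50% at 5 µM, limit read from the data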
* marks the source's active call; other numbers are inactive results. Sampled rows, rich in hits. Any-hit rate of the full collection: about 31%.

SMILES	CYP2C19 activ	CYP2C19 inhib	CYP2C9 activ	CYP2C9 inhib
O=C1CSC(c2c(F)cccc2Cl)N1c1cccc(F)c1 (stereo unspecified)	0.8	20	2.1*	-107
CC(=O)OC(C(=O)NC1CCCCC1)c1ccc(C#N)cc1 (stereo unspecified)	0.9	15	0.8	17
Cc1ccc2[nH]c(=O)c(CN(CC3CCCO3)S(=O)(=O)c3cccc4nsnc34)cc2c1 (stereo unspecified)	0.2	79*	0.1	91*
COc1cccc(CNCC(O)(c2ccc(Cl)cc2)c2ccc(Cl)cc2)c1	0.7	30	0.7	32
CCN(CC)c1nc(C)c(C(C)=O)cc1C#N	0.5	54*	0.8	17
Cc1sc2ncnc(NCC(c3ccco3)N3CCCC3)c2c1C (stereo unspecified)	0.7	28	0.5	48
Cn1ccs/c1=N\S(=O)(=O)c1ccc(Br)cc1	0.6	37	2.4*	-141
COc1ccccc1NC(=O)Cc1noc(CSc2nnc(C)s2)n1	0.7	34	0.8	16
CN(CP(=O)(O)CCc1ccccc1)S(C)(=O)=O	1	3	1.3	-27
O=C1CC(c2ccc3c(c2)OCO3)Sc2nc3ccccc3n21 (stereo unspecified)	0.4	60*	0.4	64*
Nc1cc(N2CCCCC2)c(Cl)cc1[N+](=O)[O-]	0.2	80*	0.5	53*
O=C1C2C3C=CC(CO)(O3)C2C(=O)N1c1ccccc1-c1ccccc1 (stereo unspecified)	0.8	19	0.9	11
O=C(NC1CCCCC1)NC1CCN(S(=O)(=O)c2ccc3c(c2)OCCO3)CC1	1.1	-7	1.1	-15
N#Cc1ccccc1NC(=O)CSc1nnc(-c2ccc(F)cc2)n1-c1ccccc1	0.4	63*	0.5	45
CCCN1c2cccc3cccc(c23)S1(=O)=O	0.1	90*	4.4*	-336
Cc1ccc(-c2nnn(CC(=O)N(CC(=O)NCc3ccccc3)c3cccc(C)c3C)n2)o1	0.6	41	0.2	78*
O=C1CCCCCN1CP(=O)(O)CCc1ccccc1	0.9	13	1.1	-6
O=C(CSc1nnnn1-c1cccc2c1CCCC2)NC1CCCC1	0.9	10	3*	-200
c1ccc(C2CC(c3ccccc3)n3ncnc3N2)cc1 (stereo unspecified)	0.1	93*	0.5	45
O=C1C(c2ccc(F)cc2)N(Cc2ccc3c(c2)OCO3)C(=O)CN1C1CCCCCC1 (stereo unspecified)	0.6	36	0.4	56*
CCCn1c(SCC(=O)N2CCN(S(=O)(=O)c3ccc(Cl)cc3)CC2)n[nH]c1=O	1	0	0.9	7
O=C(c1cc(-c2ccc(Cl)cc2Cl)on1)N1CCN(C(=O)c2ccco2)CC1	0.4	58*	0.7	26
Cc1csc(NC(=O)CSc2nnc3ncccn23)n1	0.8	15	0.9	5
CCOC(=O)C1=C(N)N2C(=O)CSC2=C(C(=O)OC)C1	1.2	-15	0.5	46
COc1cc(OC)cc(C(=O)NCc2nc(-c3ccccc3)no2)c1	0.3	73*	0.4	61*
SMILES	CYP2C19 activ	CYP2C19 inhib	CYP2C9 activ	CYP2C9 inhib
CCCCCCN1C=CC(=C/C=C(\C#N)C(=O)OCC)C=C1	0.7	28	0.4	60*
COc1ccc(OC)c(S(=O)(=O)n2ccnc2C)c1	0.1	93*	1.5	-50
CCn1c(SCc2ccc(C)cc2)nnc1-c1cnccn1	0.5	49	1	5
O=C(CCC(=O)OCC(=O)c1ccccc1)Nc1cccc2cccnc12	1	0	1.1	-7
O=[N+]([O-])c1ccc(Cl)c(/C=N/N2CCN(Cc3ccccc3)CC2)c1	1	4	1.8	-80
CCOc1ccc(/C=N/N(C)c2ccccc2)cc1OC	0.9	12	1.1	-8
COc1ccc(CSc2nc3ccccc3[nH]2)cc1	0.5	48	0.4	63*
CC(C)CNS(=O)(=O)c1cc(C(=O)N2CC(C)OC(C)C2)c(Cl)cc1Cl (stereo unspecified)	0.9	12	0.9	14
CCOC(=O)c1cnc(SCC(=O)c2ccc3c(c2)OCCO3)nc1N	0.8	17	0.5	52*
O=C(COC(=O)CSCC(=O)N1CCCCC1)Nc1ccc(Cl)cc1	0.7	31	0.6	40
Cc1oc2ccc(OCc3ccccc3F)cc2c1C(=O)O	1	3	0.6	40
